Activity calls are given as the source filed them.
Tests used:
[1] = tested on: PRMT1 (protein arginine N-methyltransferase 1); assay: small molecules binding arginine methyltransferase PRMT1 – biochemical, small-molecule microarray, 635 nm fluorescence, primary screen (AID 1088); conditions: higher = more signal;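 further: binding of Prmt1 protein to compounds spotted on small-molecule microarray slides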
[2] = growth effects on S. cerevisiae YJM789 – YJM789 clinical isolate, OD600, 24 h, basal, primary screen (AID 1089); conditions: higher = more signal, called active from +8 up or from −8 down;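 further: growth of clinical yeast isolate S. cerevisiae YJM 789 seeded 1000 cells per well; test concentration not given here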
[3] = S. pombe growth modifiers, basal conditions – strain 972, OD600, 24 h, no modulator, primary screen (AID 1090);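 further: basal condition with compound alone and no growth modifier present; test concentration not given here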; conditions: S. pombe 972 growth, higher = more signal, called active from +8 up or from −8 down
[4] = budding yeast growth modifiers under rapamycin – strain BY4716, OD600, 96 h, primary screen (AID 1091); further: test concentration not given here; conditions: S. cerevisiae BY4716 + rapamycin, higher = more signal, called active from +8 up or from −8 down
[5] = target: Torsin-1A-interacting protein 2 (Homo sapiens) (UniProt Q8NFQ8); assay: small molecules binding lysate-expressed LULL1 – cell lysate, human LULL1 lysate, 635/667 nm fluorescence, primary screen (AID 1092); conditions: small-molecule microarray, hLULL1 lysate binding, 635 nm fluorescence; higher = more signal;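 further: probe is lysate of COS7 cells overexpressing human LULL1; score merges per-feature 667 nm fluorescence with signal-to-noise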
Torsin-1A-interacting protein 2 (Homo sapiens), sequence (Q8NFQ8 whole entry, looked up): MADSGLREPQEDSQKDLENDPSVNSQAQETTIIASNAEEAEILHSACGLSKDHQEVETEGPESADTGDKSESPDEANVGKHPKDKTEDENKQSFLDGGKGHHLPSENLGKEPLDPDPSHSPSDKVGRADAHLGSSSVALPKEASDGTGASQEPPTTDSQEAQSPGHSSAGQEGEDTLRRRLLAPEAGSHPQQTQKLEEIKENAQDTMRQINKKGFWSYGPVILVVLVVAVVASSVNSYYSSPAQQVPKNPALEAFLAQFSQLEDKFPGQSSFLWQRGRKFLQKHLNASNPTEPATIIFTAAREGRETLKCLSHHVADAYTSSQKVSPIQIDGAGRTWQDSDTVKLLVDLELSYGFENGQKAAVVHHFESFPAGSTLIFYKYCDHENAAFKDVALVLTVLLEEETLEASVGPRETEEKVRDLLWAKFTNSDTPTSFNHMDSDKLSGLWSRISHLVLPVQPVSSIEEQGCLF

[6] = optical density change of DRC41 E. coli – strain DRC41, OD650, 24 h, E. coli filamentation project, primary screen (AID 1093);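 further: MC1000 strain lacking acrAB efflux and sulA so SOS filamentation is blocked; test concentration not given here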; conditions: E. coli DRC41 growth, higher = more signal, called active from +8 up or from −8 down
[7] = probe aLefty2 binding to arrayed compounds – biochemical, biotinylated probe, 635/667 nm fluorescence, primary screen (AID 1094); conditions: small-molecule microarray, higher = more signal;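 further: score merges spot fluorescence near 667 nm with spot signal-to-noise ratio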
[8] = tested on: Noggin (protein binding on small-molecule microarray); assay: small molecules binding Noggin protein – biochemical, 635/667 nm fluorescence, primary screen (AID 1095); conditions: 635 nm fluorescence, higher = more signal;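 further: score merges 667 nm feature fluorescence with signal to noise over triplicate slides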
[9] = target: Neurogenic locus notch homolog protein 3 (Homo sapiens) (UniProt Q9UM47); assay: small molecules binding NOTCH3 protein – biochemical, 635/667 nm fluorescence, primary screen (AID 1096); conditions: small-molecule microarray, 635 nm fluorescence, higher = more signal
Neurogenic locus notch homolog protein 3 (Homo sapiens), sequence (Q9UM47 whole entry, looked up): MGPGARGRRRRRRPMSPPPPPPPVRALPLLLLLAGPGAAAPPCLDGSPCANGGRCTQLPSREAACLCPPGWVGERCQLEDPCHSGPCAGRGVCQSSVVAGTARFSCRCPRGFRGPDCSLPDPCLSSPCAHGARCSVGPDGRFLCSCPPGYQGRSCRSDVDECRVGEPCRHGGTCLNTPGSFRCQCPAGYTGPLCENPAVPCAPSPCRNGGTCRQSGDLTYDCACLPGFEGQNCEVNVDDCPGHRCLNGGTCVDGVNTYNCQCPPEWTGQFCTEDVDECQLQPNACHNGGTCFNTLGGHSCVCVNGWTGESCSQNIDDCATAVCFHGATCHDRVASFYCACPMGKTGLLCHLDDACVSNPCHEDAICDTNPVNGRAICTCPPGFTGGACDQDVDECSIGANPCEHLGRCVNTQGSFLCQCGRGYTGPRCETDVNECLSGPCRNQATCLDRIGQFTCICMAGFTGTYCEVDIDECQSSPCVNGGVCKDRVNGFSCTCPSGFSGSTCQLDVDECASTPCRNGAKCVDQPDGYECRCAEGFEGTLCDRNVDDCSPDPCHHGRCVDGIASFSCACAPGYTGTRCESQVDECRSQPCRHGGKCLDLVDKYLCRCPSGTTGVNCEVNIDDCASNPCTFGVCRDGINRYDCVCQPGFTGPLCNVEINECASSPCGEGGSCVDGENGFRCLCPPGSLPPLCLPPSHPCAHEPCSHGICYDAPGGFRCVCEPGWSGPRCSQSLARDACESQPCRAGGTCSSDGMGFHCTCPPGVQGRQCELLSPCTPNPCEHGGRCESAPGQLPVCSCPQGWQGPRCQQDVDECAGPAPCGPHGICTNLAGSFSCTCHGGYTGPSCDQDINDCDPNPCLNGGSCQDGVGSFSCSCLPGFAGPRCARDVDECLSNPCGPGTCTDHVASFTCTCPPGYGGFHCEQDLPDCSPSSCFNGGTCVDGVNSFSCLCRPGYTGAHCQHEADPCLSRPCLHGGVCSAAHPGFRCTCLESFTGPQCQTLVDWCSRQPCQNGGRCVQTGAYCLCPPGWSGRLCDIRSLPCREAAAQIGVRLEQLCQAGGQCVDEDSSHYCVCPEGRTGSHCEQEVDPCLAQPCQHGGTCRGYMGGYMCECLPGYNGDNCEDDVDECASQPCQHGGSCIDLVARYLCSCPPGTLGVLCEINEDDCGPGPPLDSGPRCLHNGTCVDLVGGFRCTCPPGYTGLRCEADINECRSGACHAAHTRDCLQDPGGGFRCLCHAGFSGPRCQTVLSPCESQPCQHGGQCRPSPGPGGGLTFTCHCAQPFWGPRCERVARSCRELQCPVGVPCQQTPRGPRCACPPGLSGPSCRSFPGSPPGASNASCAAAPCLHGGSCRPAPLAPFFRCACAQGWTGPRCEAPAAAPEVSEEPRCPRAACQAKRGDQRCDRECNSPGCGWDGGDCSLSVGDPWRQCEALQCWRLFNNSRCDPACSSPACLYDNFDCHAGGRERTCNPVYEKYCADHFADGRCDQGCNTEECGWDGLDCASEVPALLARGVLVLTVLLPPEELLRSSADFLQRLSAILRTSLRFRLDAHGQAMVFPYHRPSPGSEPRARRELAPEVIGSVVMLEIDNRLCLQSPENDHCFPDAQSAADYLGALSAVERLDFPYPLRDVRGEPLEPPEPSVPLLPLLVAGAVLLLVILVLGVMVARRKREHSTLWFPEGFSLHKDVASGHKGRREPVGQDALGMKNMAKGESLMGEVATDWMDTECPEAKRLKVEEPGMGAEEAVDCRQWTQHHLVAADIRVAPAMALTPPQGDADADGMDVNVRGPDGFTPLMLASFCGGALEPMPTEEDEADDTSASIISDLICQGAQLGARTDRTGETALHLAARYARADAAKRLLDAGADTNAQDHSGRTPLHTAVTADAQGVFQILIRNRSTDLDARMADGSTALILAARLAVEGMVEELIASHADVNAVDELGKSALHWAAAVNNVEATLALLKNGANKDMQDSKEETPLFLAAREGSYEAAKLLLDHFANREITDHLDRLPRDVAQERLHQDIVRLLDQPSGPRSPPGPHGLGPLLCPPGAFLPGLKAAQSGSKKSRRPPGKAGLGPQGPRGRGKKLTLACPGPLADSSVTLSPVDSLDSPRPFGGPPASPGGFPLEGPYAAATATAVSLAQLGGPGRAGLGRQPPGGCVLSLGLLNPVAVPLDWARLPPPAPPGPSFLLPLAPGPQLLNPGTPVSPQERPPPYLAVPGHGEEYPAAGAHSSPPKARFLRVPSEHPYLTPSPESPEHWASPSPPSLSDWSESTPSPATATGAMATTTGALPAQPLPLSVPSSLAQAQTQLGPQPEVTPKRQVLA

[10] = probe aEGFR binding to arrayed compounds – biochemical, biotinylated probe, 635/667 nm fluorescence, primary screen (AID 1097); conditions: small-molecule microarray, higher = more signal;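 further: probe is a biotinylated anti-EGFR antibody binding compounds printed on slides; score combines fluorescence near 667 nm and signal to noise of each spot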

## [N-]=[N+]=Nc1ccccc1[C@@H]1OC(c2ccc(OCCCO)cc2)=N[C@]1(Cc1ccccc1)C(=O)N1CCOCC1
[1]
  composite z-score: 1.56
[2]
  z-score: 0.785 (inactive)
[3]
  z-score: -1.26 (inactive)
[4]
  z-score: 1.85 (inactive)
[5]
  composite z-score: 3.22
[6]
  z-score: 0.301 (inactive)
[7]
  composite z-score: 0.225
[8]
  composite z-score: 0.328
[9]
  composite z-score: 1.1
[10]
  composite z-score: 0.276

## COc1cc2c(cc1O)C(c1cccs1)N(C)CC2 (stereo not given)
[1]
  composite z-score: -0.414
[2]
  z-score: 0.213 (inactive)
[3]
  z-score: 1.07 (inactive)
[4]
  z-score: -2.13 (inactive)
[5]
  composite z-score: -0.849
[6]
  z-score: 0.841 (inactive)
[7]
  composite z-score: -0.0943
[8]
  composite z-score: -0.428
[9]
  composite z-score: -0.0102
[10]
  composite z-score: -0.151

## [N-]=[N+]=Nc1ccccc1[C@@H]1OC(c2ccc(OCCCO)cc2)=N[C@]1(CCS(=O)(=O)c1ccccc1)C(N)=O
[1]
  composite z-score: 1.55
[2]
  z-score: 0.193 (inactive)
[3]
  z-score: -1.36 (inactive)
[4]
  z-score: 0.199 (inactive)
[5]
  composite z-score: 3.64
[6]
  z-score: 0.743 (inactive)
[7]
  composite z-score: 0.588
[8]
  composite z-score: 0.561
[9]
  composite z-score: 0.91
[10]
  composite z-score: 0.122

## CCOC(=O)C[C@H]1[C@H](OC(=O)c2ccccc2-c2ccccc2)[C@@H](NC(=O)CC(C)C)c2cc(OCCCO)ccc2N1C(=O)Cc1ccc(OC)cc1
[1]
  composite z-score: 0.395
[2]
  z-score: -0.454 (inactive)
[3]
  z-score: 0.109 (inactive)
[4]
  z-score: 0.146 (inactive)
[5]
  composite z-score: 0.472
[6]
  z-score: -0.853 (inactive)
[7]
  composite z-score: -0.103
[8]
  composite z-score: 0.356
[9]
  composite z-score: -0.23
[10]
  composite z-score: -0.111

## C=C(COC)/C(=C/C[C@H](OC(C)=O)c1ccc(CO)o1)c1cc(C(=O)OC)ccc1OC
[1]
  composite z-score: 0.404
[2]
  z-score: 0.517 (inactive)
[3]
  z-score: -0.131 (inactive)
[4]
  z-score: 0.0604 (inactive)
[5]
  composite z-score: 1.67
[6]
  z-score: 0.796 (inactive)
[7]
  composite z-score: -0.142
[8]
  composite z-score: 0.493
[9]
  composite z-score: 0.217
[10]
  composite z-score: -0.284

## C=C(CC1([C@@H](NP(=O)(c2ccccc2)c2ccccc2)[C@H]2C[C@@H]2CCCC)CC1)c1ccccc1
[1]
  composite z-score: 0.759
[2]
  z-score: -0.254 (inactive)
[3]
  z-score: 0.204 (inactive)
[4]
  z-score: 3.83 (inactive)
[5]
  composite z-score: 2.53
[6]
  z-score: -0.357 (inactive)
[7]
  composite z-score: 0.153
[8]
  composite z-score: -0.591
[9]
  composite z-score: 0.418
[10]
  composite z-score: -0.0844

## CCCC[C@@H]1C[C@H]1[C@@H](NC(=O)c1cccs1)c1ccc(-c2ccccc2)cc1
[1]
  composite z-score: 0.464
[2]
  z-score: 0.227 (inactive)
[3]
  z-score: -3.7 (inactive)
[4]
  z-score: -1.24 (inactive)
[5]
  composite z-score: 1.09
[6]
  z-score: -0.692 (inactive)
[7]
  composite z-score: -0.121
[8]
  composite z-score: 0.692
[9]
  composite z-score: 0.428
[10]
  composite z-score: -0.0688

## CC(C)=CCCC(C)=CC(O)C1C=CC2C(=O)N(C)C(=O)C2N1Nc1ccccc1 (stereo not given)
[1]
  composite z-score: 1.55
[2]
  z-score: -0.193 (inactive)
[3]
  z-score: -1.26 (inactive)
[4]
  z-score: 2.76 (inactive)
[5]
  composite z-score: 3.29
[6]
  z-score: -0.339 (inactive)
[7]
  composite z-score: 0.245
[8]
  composite z-score: 0.411
[9]
  composite z-score: 1.03
[10]
  composite z-score: 0.167

## C[N+](C)(C)CCCCCCNC(=O)[C@@H]1C[C@@H]2C(=O)N[C@@H](Cc3ccccc3)C(=O)N2[C@@H]1c1cccc(OCCO)c1
[1]
  composite z-score: 1.57
[2]
  z-score: -0.165 (inactive)
[3]
  z-score: 0.297 (inactive)
[4]
  z-score: -0.214 (inactive)
[5]
  composite z-score: 2.87
[6]
  z-score: 1.02 (inactive)
[7]
  composite z-score: 0.0235
[8]
  composite z-score: 1.82
[9]
  composite z-score: 1.09
[10]
  composite z-score: -0.0688

## COCCOC(=O)N1C(=O)[C@@]2(c3cc(C#CC4(O)CCCCCC4)ccc31)[C@H](c1ccccc1OCCO)N1[C@H](c3ccccc3)[C@H](c3ccccc3)OC(=O)[C@H]1[C@@H]2C(=O)N1CCN(c2ncccn2)CC1
[1]
  composite z-score: 1.55
[2]
  z-score: 2.46 (inactive)
[3]
  z-score: 1.5 (inactive)
[4]
  z-score: 6.01 (inactive)
[5]
  composite z-score: 2.73
[6]
  z-score: 1.02 (inactive)
[7]
  composite z-score: 0.028
[8]
  composite z-score: 0.574
[9]
  composite z-score: 0.959
[10]
  composite z-score: 0.219

## COCCOC(=O)N1C(=O)[C@@]2(c3ccccc31)[C@H](C(=O)N1CCc3cc(OC)c(OC)cc3C1)[C@H]1C(=O)O[C@H](c3ccccc3)[C@H](c3ccccc3)N1[C@@H]2c1ccc(OCCO)cc1
[1]
  composite z-score: 1.51
[2]
  z-score: 2.26 (inactive)
[3]
  z-score: 0.476 (inactive)
[4]
  z-score: 4.47 (inactive)
[5]
  composite z-score: 2.27
[6]
  z-score: 1.68 (inactive)
[7]
  composite z-score: 0.103
[8]
  composite z-score: 0.94
[9]
  composite z-score: 0.995
[10]
  composite z-score: -0.0309

## C[N+](C)(C)CCCCNC(=O)[C@H]1C[C@H]2C(=O)N3CCC[C@H]3C(=O)N2[C@H]1c1cccc(OCCO)c1
[1]
  composite z-score: 0.0394
[2]
  z-score: 0.573 (inactive)
[3]
  z-score: -0.0177 (inactive)
[4]
  z-score: -1.09 (inactive)
[5]
  composite z-score: 0.889
[6]
  z-score: 0.51 (inactive)
[7]
  composite z-score: 0.0459
[8]
  composite z-score: 1.52
[9]
  composite z-score: 0.0378
[10]
  composite z-score: -0.185

## CCOC(=O)C[C@H]1[C@H](OC(=O)c2ccc(C(=O)c3ccccc3)cc2)[C@@H](NC(=O)c2ccc3ccccc3n2)c2cc(OCCCO)ccc2N1C(=O)c1ccccc1
[1]
  composite z-score: 1.23
[2]
  z-score: -0.658 (inactive)
[3]
  z-score: 0.103 (inactive)
[4]
  z-score: -0.291 (inactive)
[5]
  composite z-score: 1.94
[6]
  z-score: -1.16 (inactive)
[7]
  composite z-score: -0.025
[8]
  composite z-score: 0.552
[9]
  composite z-score: 0.99
[10]
  composite z-score: 0.0864

## CN(C)CCCC[C@@H]1NC(=O)[C@@H]2C[C@H](C(=O)NCCCCCCN)[C@H](c3cccc(OCCO)c3)N2C1=O
[1]
  composite z-score: 1.53
[2]
  z-score: -0.968 (inactive)
[3]
  z-score: -4.9 (inactive)
[4]
  z-score: -0.883 (inactive)
[5]
  composite z-score: 3.25
[6]
  z-score: 0.26 (inactive)
[7]
  composite z-score: 1.03
[8]
  composite z-score: 0.612
[9]
  composite z-score: 0.395
[10]
  composite z-score: 0.54

## COCCOC(=O)N1C(=O)[C@@]2(c3cc(C#CC4(O)CCCCCC4)ccc31)[C@H](c1ccc(OCCO)cc1)N1[C@H](c3ccccc3)[C@H](c3ccccc3)OC(=O)[C@H]1[C@@H]2C(=O)N1CCN(c2ncccn2)CC1
[1]
  composite z-score: 1.56
[2]
  z-score: 2.64 (inactive)
[3]
  z-score: 2.26 (inactive)
[4]
  z-score: 6.24 (inactive)
[5]
  composite z-score: 2.69
[6]
  z-score: 0.0846 (inactive)
[7]
  composite z-score: -0.136
[8]
  composite z-score: 1.67
[9]
  composite z-score: 1.08
[10]
  composite z-score: -0.108

## CC(C)NC(=O)[C@@]1(C)c2ccccc2C(=O)N(Cc2cc(C(F)(F)F)cc(C(F)(F)F)c2)[C@H]1c1ccc(CO)cc1
[1]
  composite z-score: 1.4
[2]
  z-score: 0.49 (inactive)
[3]
  z-score: 0.155 (inactive)
[4]
  z-score: -0.0902 (inactive)
[5]
  composite z-score: 3
[6]
  z-score: -0.0192 (inactive)
[7]
  composite z-score: -0.239
[8]
  composite z-score: -0.729
[9]
  composite z-score: -0.301
[10]
  composite z-score: -0.295

## CC(C)C(=C=CC[C@H](O)c1ccc(OCCO)cc1)CCO
[1]
  composite z-score: 1.55
[2]
  z-score: -1.83 (inactive)
[3]
  z-score: -1.27 (inactive)
[4]
  z-score: -0.768 (inactive)
[5]
  composite z-score: 2.22
[6]
  z-score: -0.327 (inactive)
[7]
  composite z-score: -0.0113
[8]
  composite z-score: 1.37
[9]
  composite z-score: -0.0409
[10]
  composite z-score: -0.12

## O=C1N[C@@H](Cc2ccccc2)C(=O)N2[C@@H]1C[C@@H](C(=O)O)[C@H]2c1cccc(OCCO)c1
[1]
  composite z-score: 1.56
[2]
  z-score: 0.809 (inactive)
[3]
  z-score: -0.66 (inactive)
[4]
  z-score: -0.276 (inactive)
[5]
  composite z-score: 1.06
[6]
  z-score: 1.18 (inactive)
[7]
  composite z-score: -0.0206
[8]
  composite z-score: 1.43
[9]
  composite z-score: 0.611
[10]
  composite z-score: -0.071

## C=C(C)[C@@H]1CC=C(C(O)C2C=CC3C(=O)N(C)C(=O)C3N2Nc2ccccc2)CC1 (stereo not given in full)
[1]
  composite z-score: 1.12
[2]
  z-score: 0.821 (inactive)
[3]
  z-score: -0.329 (inactive)
[4]
  z-score: 1.92 (inactive)
[5]
  composite z-score: 1.16
[6]
  z-score: -1.03 (inactive)
[7]
  composite z-score: 0.118
[8]
  composite z-score: 0.728
[9]
  composite z-score: 1.08
[10]
  composite z-score: 0.0044

## COC(=O)C(CC#Cc1ccc2c(c1)[C@]1(C(=O)N2)[C@H](C(=O)Nc2nc3ccccc3s2)[C@H]2C(=O)O[C@H](c3ccccc3)[C@H](c3ccccc3)N2[C@@H]1c1ccccc1OCCO)C(=O)OC
[1]
  composite z-score: 1.55
[2]
  z-score: 1.35 (inactive)
[3]
  z-score: 1.12 (inactive)
[4]
  z-score: 1.39 (inactive)
[5]
  composite z-score: 2.69
[6]
  z-score: -0.404 (inactive)
[7]
  composite z-score: 0.0293
[8]
  composite z-score: 0.485
[9]
  composite z-score: 1.08
[10]
  composite z-score: -0.0244

## CCC(CC)C(O)C1C=CC2C(=O)NC(=O)C2N1Nc1ccc(Cl)cc1Cl (stereo not given)
[1]
  composite z-score: 1.4
[2]
  z-score: 0.446 (inactive)
[3]
  z-score: -5.81 (inactive)
[4]
  z-score: 1.34 (inactive)
[5]
  composite z-score: 3.13
[6]
  z-score: -1.57 (inactive)
[7]
  composite z-score: -0.0306
[8]
  composite z-score: -0.284
[9]
  composite z-score: 1.01
[10]
  composite z-score: -0.0352

Source: PubChem BioAssay
